Several values for one entry are separate records, joined by “and”; a condition that tells them apart may be missing. Equal values may be shown once. Records with an inconclusive call do not appear. A structure can be active in one record and inactive in another. Activity calls are given as the source filed them. Calls come from the whole dose curve; as a rule, active = well fitted curve in the direction sought with a large enough effect; inconclusive = small, poorly fitted or top-dose-only effect, or another doubt; inactive = no such curve, though single readings can be large; an effect the other way counts as inactive or inconclusive.
Legend:
[1] = Viability qHTS for spleen associated tyrosine kinase inhibitor (SYKi) naive MV4-11 cells (AID 1963823); conditions: MV4-11 AML viability, CellTiter-Glo luminescence, 72 h; series mostly up to 45 µM; note: nearly all actives have a fitted effect of over 40% in size
Method in brief: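 qHTS, SYK inhibitor-naive MV4-11; 500 cells/well; 72 hr compound exposure, 37 C; CellTiter-Glo added, 10 min RT; luminescence read.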

[2] = Viability qHTS for spleen associated tyrosine kinase inhibitor (SYKi) drug resistant MV4-11 cells (AID 1963824); conditions: SYKi-resistant MV4-11 viability, CellTiter-Glo, 72 h; series mostly up to 45 µM; note: nearly all actives have a fitted effect of over 35% in size
Method in brief: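 SYK inhibitor-resistant MV4-11 AML cells, 500 per well, added to predispensed compounds and incubated 72 hr at 37 C, 5% CO2. Viability measured by CellTiter-Glo luminescence after 10 min at room temperature.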

[3] = Quantitative highthroughput screen to assess conditional lethalithy of NOMO1 cells grown in RPMI1640 with untreated serum (RPMI+s) (AID 1963876); conditions: NOMO1 AML cells in RPMI+serum, CellTiter-Glo viability, 48 h; series mostly up to 45.8 µM; note: nearly all actives have a fitted effect of over 35% in size;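 for Viability: 100% = DMSO wells and 0% = empty wells without cells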
Method in brief: (§1)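 Each medium arm—HPLM with 10% dialyzed FBS, or RPMI1640 with 5 mM glucose and 10% untreated or dialyzed FBS—was screened against an 11-point, 3-fold compound titration for 48 h at 37 °C, with CellTiter-Glo luminescence as endpoint.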

[4] = Quantitative highthroughput screen to assess conditional lethalithy of NOMO1 cells grown in RPMI1640 with dialyzed fetal bovine serum (RPMI+ds) (AID 1963877); conditions: NOMO1 in RPMI+dialyzed FBS viability, ATP luminescence, 48 h; series mostly up to 45.8 µM; note: nearly all actives have a fitted effect of over 30% in size;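 for Viability: 100% = DMSO control wells and 0% = empty wells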
Method in brief: as §1

[5] = Quantitative highthroughput screen to assess conditional lethalithy of P12 Ichikawa cells grown in Human Plasma-Like Medium with dialyzed fetal bovine serum (HPLM+ds) (AID 1963879); conditions: ATP luminescence, 48 h; Potency: viability; series mostly up to 45.8 µM; note: nearly all actives have a fitted effect of over 35% in size
Method in brief: as §1

[6] = Quantitative highthroughput screen to assess conditional lethalithy of P12 Ichikawa cells grown in RPMI1640 with dialyzed fetal bovine serum (RPMI+ds) (AID 1963880); conditions: ATP luminescence, 48 h; Potency: P12-Ichikawa viability; series mostly up to 45.8 µM; note: nearly all actives have a fitted effect of over 35% in size;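 for Viability: 100% = DMSO wells and 0% = empty wells on each plate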
Method in brief: as §1

[7] = Quantitative highthroughput screen to assess conditional lethalithy of P12 Ichikawa cells grown in RPMI1640 with untreated serum (RPMI+s) (AID 1963881); conditions: ATP luminescence, 48 h; Potency: viability; series mostly up to 45.8 µM; note: nearly all actives have a fitted effect of over 35% in size;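 for Viability: 100% = DMSO wells and 0% = empty wells without cells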
Method in brief: as §1

[8] = Quantitative highthroughput screen to assess conditional lethalithy of SEM cells grown in Human Plasma-Like Medium with dialyzed fetal bovine serum (HPLM+ds) (AID 1963882); conditions: SEM B-ALL cells in HPLM+ds, CellTiter-Glo viability, 48 h; series mostly up to 45.8 µM; note: nearly all actives have a fitted effect of over 35% in size
Method in brief: as §1

[9] = Quantitative highthroughput screen to assess conditional lethalithy of SEM cells grown in RPMI1640 with unreated serum (RPMI+s) (AID 1963883); conditions: SEM B-ALL cells, CellTiter-Glo viability, 48 h; series mostly up to 45.8 µM; note: nearly all actives have a fitted effect of over 35% in size;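 for Viability: 100% = DMSO wells and 0% = empty wells without cells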
Method in brief: as §1

[10] = Quantitative highthroughput screen to assess conditional lethalithy of SEM cells grown in RPMI1640 with dialyzed fetal bovine serum (RPMI+ds) (AID 1963884); conditions: SEM B-ALL cells, RPMI+dialyzed FBS, CellTiter-Glo viability, 48 h; series mostly up to 45.8 µM; note: nearly all actives have a fitted effect of over 35% in size;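 for Viability: 100% = DMSO control wells and 0% = empty wells without cells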
Method in brief: as §1

[11] = Cellular viability qHTS for adrenocortical cancer (ACC) cell line SW-13 (AID 1963989); conditions: SW-13 ACC cells viability, CellTiter-Glo, 48 h; activity (max response): stronger effect = lower value; note: nearly all actives have a fitted effect of over 65% in size;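 for activity (max response): cells grown in serum-free medium with ITS supplement; % is set by controls: 0 for no effect and ±100 for the full control effect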
Method in brief: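 Compound titrations (up to 46 uM final, in DMSO) were applied to SW-13 cells for 48 h at 37C/5% CO2. Reading used CellTiter-Glo after 20 min at room temperature; fitted curves yielded IC50 and efficacy.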

[12] = Cellular viability qHTS for adrenocortical cancer (ACC) cell line NCI-H295R (AID 1963990); conditions: CellTiter-Glo ATP luminescence, 48 h; series mostly up to 46.1 µM; note: nearly all actives have a fitted effect of over 60% in size
Method in brief: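 Readout: CellTiter-Glo luminescence, 20 min RT. Exposure: 48 h, 37C/5% CO2. Cells: NCI-H295R, ITS-DMEM serum-free. Range: up to 46 uM. Analysis: 4PL fit, IC50 plus efficacy.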
Potency is the fitted concentration of half-maximal effect.

CN(C)Cc1c(C(=O)NCCOc2ccc(C(=O)NO)cc2)oc2ccccc12
active: Potency [1] 326 nM and 296 nM | Potency [2] 259 nM and 235 nM | Potency [3] 4180 nM | Potency [4] 4180 nM | Potency [5] 2350 nM | Potency [6] 2960 nM | Potency [7] 2090 nM | Potency [8] 1180 nM | Potency [9] 1320 nM | Potency [10] 1480 nM | Potency [11] 1.26 µM | Potency [12] 794 nM

Fc1ccc(Cl)cc1-c1nc(Nc2ccncc2)c2nccnc2n1
inactive and 18.6 µM (active): Potency [1]
inactive: Potency [2] | Potency [3] | Potency [4] | Potency [5] | Potency [6] | Potency [7] | Potency [8] | Potency [9] | Potency [10] | Potency [12]

CC(=O)CC(c1ccccc1)c1c(O)c2ccccc2oc1=O (stereo not given)
inactive: Potency [1] | Potency [2] | Potency [3] | Potency [4] | Potency [5] | Potency [6] | Potency [7] | Potency [8] | Potency [9] | Potency [10] | activity (max response) [11] -5.83% and 0.968% | Potency [12]

CCCCc1oc2ccc(NS(C)(=O)=O)cc2c1C(=O)c1ccc(OCCCN(CCCC)CCCC)cc1
active: Potency [1] 6.68 µM and 2.59 µM and 6.61 µM | Potency [2] 2.99 µM and 2.91 µM and 6.61 µM | Potency [3] 1180 nM | Potency [4] 2090 nM | Potency [5] 8330 nM | Potency [6] 9350 nM | Potency [7] 8330 nM | Potency [11] 11.6 µM and 3.98 µM | Potency [12] 4.11 µM and 4.47 µM

CCCc1cc(C(N)=S)ccn1
inactive: Potency [1] | Potency [2] | Potency [3] | Potency [4] | Potency [5] | Potency [6] | Potency [7] | Potency [8] | Potency [9] | Potency [10] | activity (max response) [11] 7.42% and -7.33% | Potency [12]

COc1cc(C)c(Sc2cnc(NC(=O)c3ccc(CNC(C)C(C)C)cc3)s2)cc1C(=O)N1CCN(C(C)=O)CC1 (stereo not given)
active: Potency [1] 5.25 µM and 5.17 µM | Potency [2] 7.42 µM and 8.2 µM | Potency [8] 7430 nM | Potency [9] 5260 nM | Potency [10] 5260 nM | Potency [11] 17.8 µM | Potency [12] 7940 nM
inactive: Potency [3] | Potency [4] | Potency [5] | Potency [7]

N[C@@]1(C(=O)O)CS(=O)(=O)[C@H]2[C@H](C(=O)O)[C@H]21
inactive: Potency [1] | Potency [2] | Potency [3] | Potency [4] | Potency [5] | Potency [6] | Potency [7] | activity (max response) [11] 10.9% | Potency [12]

O=C(O)CCNC(=O)c1ccc(N=Nc2ccc(O)c(C(=O)O)c2)cc1
inactive: Potency [1] | Potency [2] | Potency [3] | Potency [4] | Potency [5] | Potency [6] | Potency [7] | Potency [8] | Potency [9] | Potency [10] | activity (max response) [11] 4.01% and 3.9% | Potency [12]

CC(C)[C@@H](CS(=O)(=O)C(C)C)N1C(=O)[C@@](C)(CC(=O)O)C[C@H](c2cccc(Cl)c2)[C@H]1c1ccc(Cl)cc1
active: Potency [1] 18.6 µM | Potency [2] 14.6 µM and 16.6 µM | Potency [3] 1660 nM | Potency [4] 2090 nM | Potency [5] 209 nM | Potency [7] 933 nM | Potency [8] 4170 nM | Potency [9] 295 nM

Cc1cc(-c2ncc(CC(=O)Nc3ccc(-c4cnccn4)cn3)cc2C)ccn1
inactive: Potency [3] | Potency [4] | Potency [5] | Potency [6] | Potency [7] | Potency [8] | Potency [9] | Potency [10] | activity (max response) [11] -24.1% | Potency [12]
active: Potency [1] 5.25 µM | Potency [2] 2.06 µM

NCC(=O)Nc1ccc(-n2nc(C(F)(F)F)cc2-c2ccc3c(ccc4ccccc43)c2)cc1
active: Potency [1] 5.8 µM and 5.9 µM | Potency [2] 2.91 µM and 4.68 µM | Potency [4] 9350 nM | Potency [5] 2960 nM | Potency [6] 2960 nM
inactive: Potency [3] | Potency [8] | Potency [9]

COc1cccc2c1C(=O)c1c(O)c3c(c(O)c1C2=O)C[C@@](O)(C(=O)CO)C[C@@H]3O[C@H]1C[C@H](N)[C@H](OC2CCCCO2)[C@H](C)O1 (stereo not given in full)
active: Potency [1] 105 nM and 74.2 nM | Potency [2] 118 nM and 59 nM | Potency [11] 3.16 µM and 5.01 µM | Potency [12] 794 nM and 8.91 µM
inactive: Potency [3] | Potency [4] | Potency [5] | Potency [6] | Potency [7]

From PubChem BioAssay (NCATS)
